Source: PubChem BioAssay
This excerpt belongs to a sample that is enriched for hits.
TbREL1 primary: TbREL1 inhibition, primary screen. 89,000 tested, 0.49% active. TbREL1 RNA ligation, FRET fluorescence. inhibition, % at 9.66 µM;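 active = inhibition above the mean inhibition across all screened compounds plus 3 SD, cut at about 11% in these data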
Target sequence (P86926 whole entry, looked up): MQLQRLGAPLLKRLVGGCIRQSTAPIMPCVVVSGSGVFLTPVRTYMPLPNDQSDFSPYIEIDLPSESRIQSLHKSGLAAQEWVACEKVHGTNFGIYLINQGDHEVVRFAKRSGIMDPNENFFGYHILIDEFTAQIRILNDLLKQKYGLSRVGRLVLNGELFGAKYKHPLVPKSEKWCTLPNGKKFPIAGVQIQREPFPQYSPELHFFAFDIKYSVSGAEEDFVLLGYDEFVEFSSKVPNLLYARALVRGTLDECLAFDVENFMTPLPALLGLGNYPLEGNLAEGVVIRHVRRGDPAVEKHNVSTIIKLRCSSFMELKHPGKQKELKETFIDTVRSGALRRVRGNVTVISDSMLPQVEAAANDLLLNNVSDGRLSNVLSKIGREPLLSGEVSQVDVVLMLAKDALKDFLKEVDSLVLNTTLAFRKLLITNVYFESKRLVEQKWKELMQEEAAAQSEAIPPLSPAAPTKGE
TbREL1 conf: TbREL1 inhibition, confirmation. shares compounds with TbREL1 primary. TbREL1 RNA ligation, FRET fluorescence. inhibition, % at 9.66 µM. 390 tested, 37% active;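 active = mean inhibition across replicates above a set limit taken from the earlier primary screen, cut at about 11% in these data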
Hits are given with their value; - = inactive.

SMILES | TbREL1 primary | others
CN1CCN(c2ccc(N)cc2)CC1 | 17 | TbREL1 conf=-
O=C(CCCCCn1c(=S)[nH]c2ccccc2c1=O)N1CCC2(CC1)OCCO2 | -
N/C(=N\N=C/c1ccc(-c2ccc(O)c(C(=O)O)c2)o1)N[N+](=O)[O-] | 49 | TbREL1 conf=17
C[C@H](NC(=O)OCc1ccccc1)[P+](=O)O | -
CC(c1ccccc1)n1cc(C(=O)NC2CCCC2)nn1 (centres undefined) | -
CCCCN1CCN(C(=O)COc2cc(=O)n(C)c3ccccc23)CC1 | -
Cc1cc(/C=C2\C(=O)NC(=O)N(Cc3ccco3)C2=O)c(C)n1-c1ccc(C(=O)O)cc1 | 16 | TbREL1 conf=-
CC1(C)C2SCC(=O)N2CCN1CC(=O)NN (centres undefined) | -
Cn1cc(P(=S)(c2ccccc2)c2ccccc2)c2ccccc21 | -
Cc1cc(Oc2cc(NN3CCCCC3)c([N+](=O)[O-])cc2[N+](=O)[O-])ccc1[N+](=O)[O-] | -
C=C(C=O)CC1CC(O)[C@]2(C)OC3CC4OC5C[C@]6(C)O[C@]7(C)CCC8OC9C[C@]%10(C)OC%11C(C)=CC(=O)OC%11CC%10OC9C[C@@H](C)C8OC7CC6O[C@]5(C)C/C=C\C4OC3CC2O1 (some centres undefined) | -
CN1CCC(n2nccc2N)CC1 | -
CSc1nc(C)c(Br)c(N2CC2)n1 | -
COC(=O)c1c(N)n(Cc2ccc(OC)cc2)c2nc3ccccc3nc12 | -
COC(=O)C1=C(c2ccc(OC)c(OC)c2)C[C@@H]2CC[C@H]1N2C(=O)NCc1cc(C)oc1C(F)(F)F | -
Oc1ccccc1-[n+]1c(-c2ccccc2)cc(-c2ccccc2)cc1-c1ccccc1 | -
O=C1NC(=O)C(=Cc2ccc(-c3ccc(F)cc3O)o2)C(=O)N1 | 16 | TbREL1 conf=15
COP(=O)(OC)C(C)NC(=O)OCc1ccccc1 (centres undefined) | -
C=C1[C@@H](C)C2[C@H](Cc3ccccc3)NC(=O)[C@]23[C@H](OC(C)=O)/C=C/[C@@](C)(O)C(=O)[C@@H](C)C/C=C/[C@H]3[C@@H]1O (some centres undefined) | -
CC(NC(=O)OCc1ccccc1)P(=O)(Oc1ccccc1)Oc1ccccc1 (centres undefined) | -
O=C(Cn1ccc2ccccc2c1=O)NCC(=O)N1CCC2(CC1)OCCO2 | 11
Cc1ccc(-n2c(C)cc(/C=C3/C(=O)NC(=O)N(Cc4ccco4)C3=O)c2C)cc1 | -
C[N+]1=C(N)NC2=C3CCCCC3ONC2C1 (centres undefined) | -
COCCCn1c(N)c(C(=O)OCCOC)c2nc3ccccc3nc21 | -
c1cc(OCCN2CC2)ccn1 | -
Nc1c(C(=O)OCC2CCCO2)c2nc3ccccc3nc2n1Cc1cccs1 (centres undefined) | -
CCCOC(=O)c1ccc(-[n+]2c(-c3ccccc3)cc(-c3ccccc3)cc2-c2ccccc2)cc1 | -
Cc1ccc(-c2cc(-c3ccccc3)cc(-c3ccccc3)[n+]2-c2ccc(C(=O)O)cc2)cc1 | -
Brc1ccc(-[n+]2c(-c3ccccc3)cc(-c3ccccc3)cc2-c2ccccc2)cc1 | 12 | TbREL1 conf=-
CC(C)(C)C(=O)N1Cc2cc(-c3cccc(F)c3)ccc2-n2nncc2C1 | -
